An excerpt weighted towards active compounds, which were near 3.8% of everything screened.
ERa SRC1 pot: enhancers of ERα–SRC-1 coactivator binding, primary screen, biochemical, TR-FRET, ERα LBD, low estradiol. TR-FRET ERalpha-LBD/SRC-Cy5 coactivator binding, 2 h; 100 = basal binding, no effect. coactivator binding (% of control), % at 25.6 µM. 1.3% of 86,000 active. AID 639, 2007; in the data active = activity above about 200%;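 note: binding measured in presence of low estradiol as agonist stimulus; 0% = peptide alone without receptor and 100% = receptor with peptide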
hDAT+cocaine: changed hDAT dopamine uptake under cocaine IC80, either direction, primary screen, cocaine antagonist project, cell-based, LLC-PK1 hDAT, [14C]-dopamine uptake, MLSMR. Sodium-dependent dopamine transporter (Homo sapiens), Q01959. LLC-PK1 hDAT cells, [14C]-dopamine uptake with cocaine IC80; actives deviate in either direction. B-score at 10 µM. 1.3% of 110,000 active;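 active = Z score or B-score, a plate-position-corrected score, falls beyond the plate's 99.7% confidence bounds, in either direction; inactive = both scores lie inside the 99.7% bounds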;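 note: scored against the spread of the other compound wells on the same plate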
ERa SRC1 inh: ERα–SRC-1 coactivator interaction inhibitors, primary screen, biochemical, TR-FRET, ERα LBD, estradiol-bound; Estrogen receptor (Homo sapiens), P03372; TR-FRET ER-alpha LBD / SRC-1 peptide; inhibition, % at 25.6 µM; 1.7% of 86,000 active; AID 629, 2007; in the data active = inhibition above about 50%;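 note: 0% = receptor plus peptide control and 100% = peptide only without receptor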
MT1-MMP txn act: MT1-MMP promoter reporter activation – cell-based, luciferase luminescence, primary screen. HT1080 MT1-MMP promoter luciferase reporter, overnight; hits give high values. 0.16% of 86,000 active. activation factor at 10 µM. AID 750, 2007;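 active = activation factor of at least 2 for MT1-MMP transcription at 10 µM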
ERb SRC1 inh: inhibitors of ERβ-SRC1 coactivator interaction, primary screen, biochemical, TR-FRET, ERβ LBD, SRC-1 peptide; Estrogen receptor beta (Homo sapiens), Q92731; AID 633, 2007; TR-FRET ER-beta LBD / SRC1-Cy5 peptide binding; receptor agonist-loaded with 1 µM estradiol; inhibition, % at 25.6 µM; 1.3% of 86,000 active;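 active = compounds whose percent inhibition of the receptor-coactivator binding signal exceeds about 50% in the single-dose screen, limit read from the data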;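 note: 0% = receptor plus peptide wells without compound and 100% = peptide-only wells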
Target sequence (Q92731 whole entry, looked up, the tested form may be a part): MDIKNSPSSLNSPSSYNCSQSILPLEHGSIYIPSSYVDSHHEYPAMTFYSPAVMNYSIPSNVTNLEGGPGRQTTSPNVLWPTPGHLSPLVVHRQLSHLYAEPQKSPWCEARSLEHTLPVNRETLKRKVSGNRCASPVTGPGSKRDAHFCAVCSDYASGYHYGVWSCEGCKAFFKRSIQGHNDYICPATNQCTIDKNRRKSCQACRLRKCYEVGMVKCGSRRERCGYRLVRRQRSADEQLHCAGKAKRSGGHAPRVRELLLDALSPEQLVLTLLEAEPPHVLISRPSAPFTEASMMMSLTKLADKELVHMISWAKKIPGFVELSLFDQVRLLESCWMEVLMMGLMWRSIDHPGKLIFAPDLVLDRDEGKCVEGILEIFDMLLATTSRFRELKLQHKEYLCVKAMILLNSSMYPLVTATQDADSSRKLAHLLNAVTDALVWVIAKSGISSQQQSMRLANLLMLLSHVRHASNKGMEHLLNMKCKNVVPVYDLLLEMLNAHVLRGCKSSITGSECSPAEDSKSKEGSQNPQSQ
* = called active by the depositor; · = no result shown; [ ] = dose if it differs, or a comment.

SMILES	ERa SRC1 pot	hDAT+cocaine	ERa SRC1 inh	MT1-MMP txn act	ERb SRC1 inh
O=C(CSc1ccccn1)Nc1nc2ccc(Br)cc2s1	·	1.1	·	·	·
Cc1nc(SCn2nnc3ccccc3c2=O)c2c(C)c(C)sc2n1	98	·	64*[fluorescence artefact?]	1	29
O=C(CCC1CCCC1)c1c(O)c2ccccc2oc1=O	104	-3.2*	1	1.1	-5
COc1cccc(C(=O)Nc2ccc(-c3nc4ccccc4o3)c(O)c2)c1	150	0.67	60*[fluorescence artefact?]	1.6	36
O=C(COc1ccc2ccccc2c1)Nc1cccc2cccnc12	129	-7.6*	-1	1.1	7
O=C(Cn1cnc2ccccc21)N/N=C/c1ccccn1	·	-0.053	·	·	·
Cc1c(N2C(=O)/C(=C\c3cccc4ccccc34)SC2=S)c(=O)n(-c2ccccc2)n1C	·	-0.59	·	·	·
O=C(NCc1ccc(Cl)cc1)c1cc(-c2cccs2)on1	98	-1.2	95*	1.2	14
O=C(CCn1c(=O)c2sccc2n(CC(=O)NCc2ccco2)c1=O)NCc1ccccc1	107	0.024	3	0.9	3
COc1ccc(S(=O)(=O)N2CCCCCC2)cc1	113	1.8	4	1.1	-4
CCn1nc(NC(=O)c2ccncc2)c2cc3cc(C)ccc3nc21	·	2.2*	·	0.9	·
COC(=O)c1ccc(CN2[C@@H]3C[C@@H](O)CC[C@@H]3C[C@H]2C(=O)OC)cc1	·	·	·	1.1	·
CSc1c(-c2ccccc2)nc2ccc(Cl)cc2c1C(=O)O	·	-0.39	·	·	·
Cc1cc(C)c(NC(=O)CSc2nc3ccc(NC(=O)CSc4nnnn4Cc4ccccc4)cc3s2)c(C)c1	114	1.4	67*	1.3	7
CC(C)=CC(O)C/C(C)=C/COc1ccc2ccc(=O)oc2c1 (stereo not drawn)	·	0.63	·	·	·
C=C(N(C)C)[C@]1(C)C[C@H]1[C@H](NC(=O)CNC(=O)OCc1ccccc1)c1ccccc1	·	·	·	1.2	·
CC1CN(Cc2cc(=O)[nH]c(C3CC3)n2)CC(C)O1 (stereo not drawn)	·	-6.8*	·	·	·
O=C(NCC(=O)N(Cc1cccs1)C(C(=O)NC1CCCCC1)c1ccco1)c1ccco1 (stereo not drawn)	101	1.2	-4	1.2	-8
CCN(CC)C(=O)CSc1nc2sc3c(c2c(=O)n1-c1ccc(C)cc1)CC(C)(C)SC3	246*	0.12	-17	1.2	-15
COc1ccc(C2c3c(oc4ccccc4c3=O)C(=O)N2c2ccccn2)cc1OC (stereo not drawn)	116	·	3	1.1	8
Cc1cc(C)n(-c2ccc(C(=O)OCC(=O)c3ccc(Br)s3)cc2)n1	207*	-0.12	2	1.1	5
COc1ccc(-n2nc3c(c2NC(=O)c2cc4ccccc4oc2=O)CS(=O)(=O)C3)cc1	86	·	63*	1.2	66*[fluorescence artefact?]
CC(=O)NCCOC(=O)Nc1ccncc1	78	-0.61	55*	·	2
COCC(C)NC(=O)NC1(C(F)(F)F)Oc2ccc(Cl)cc2O1 (stereo not drawn)	73	-3.2*	10	1.1	19
O=C(CSc1nnc(Cc2ccccc2)o1)N1CCCc2ccccc21	104	2.6*	-6	1	4
SMILES	ERa SRC1 pot	hDAT+cocaine	ERa SRC1 inh	MT1-MMP txn act	ERb SRC1 inh
CCN(c1ccccc1)S(=O)(=O)c1ccc2[nH]cc(C(=O)NCCOC)c(=O)c2c1	46	0.74	50*	1.2	22
COc1ccc2nc3oc(C(=O)N4CCN(c5cccc(C(F)(F)F)c5)CC4)cc3cc2c1	118	-0.7	66*	1.2	37
Cc1ccc(-c2nc(S(=O)(=O)c3ccc(F)cc3)c(SCC(=O)NCC3CCCO3)o2)cc1 (stereo not drawn)	107	-0.8	67*[fluorescence artefact?]	1.1	25
CCOC(=O)c1cc2sc(C)cc2n1CC(=O)NCCc1ccccc1	932*[fluorescence artefact?]	-0.2	-41	1	-10
O=C(Nc1ccc(Br)cn1)C1CCCN1S(=O)(=O)c1ccccc1 (stereo not drawn)	90	2.2	-5	1	-4
N#CC1=C(N)OC2=C(C(=O)CCC2)C1CCc1ccccc1 (stereo not drawn)	90	0.59	100*[fluorescence artefact?]	1.1	8
Cc1cccc2cc(C#N)c(SCC(=O)N3CCC(C)CC3)nc12	217*[fluorescence artefact?]	1.3	14	1.2	24
COc1cccc(-c2nnc(NC(=O)Cc3cccs3)s2)c1	129	-0.32	63*	1.1	50
O=C(Nc1nc2ccccc2s1)c1cc2c(s1)-c1ccccc1OC2	177	-0.037	71*	·	46
Cn1c2c(c(=O)n(C)c1=O)C(CC(=O)Nc1ccccc1)C(=O)N2 (stereo not drawn)	106	-7.9*	0	1.1	-9
CN(CC(=O)O)Cc1nc2ccccc2[nH]1	·	0.48	·	·	·
Cc1onc(-c2ccccc2)c1C(=O)Nc1nc(-c2ccccc2)cs1	·	-0.42	·	·	·
N#Cc1nc(-c2ccc(OCc3ccccc3)cc2)oc1N1CCC(C(N)=O)CC1	250*[fluorescence artefact?]	·	59*[fluorescence artefact?]	1	44
COC(=O)c1sccc1NC(=O)Cn1nnc(-c2ccc(C)cc2)n1	212*	-0.67	14	1.1	3
COc1cc(/C=N/NC(=O)/C(=C\c2ccc([N+](=O)[O-])cc2)NC(=O)c2ccccc2)cc(OC)c1O	51	0.45	53*[fluorescence artefact?]	1.3	10
Cc1cc2cc(CN(C(=O)C3CC3)C3CCCC3)c3nnnn3c2cc1C	107	2.9*	10	0.9	18
COCc1nnc(NC(=O)CSc2ccccc2)s1	107	-2.6*	-20	1.3	-19
Cc1nn(-c2ccccc2)c(OC(=O)c2cccs2)c1S(=O)(=O)c1ccc([N+](=O)[O-])cc1	90	-0.66	4	1	1
COc1ccc2cc(C#N)c(SCC(=O)NNC(=O)Cc3ccccc3)nc2c1	·	0.54	·	·	·
Cc1ccc2c(N)c(C(=O)N(c3ccccc3)c3ccccc3)sc2n1	88	-0.55	-1	1.1	5
COC(=O)C1(CC(C)C)C=C2C(=C(C(C)C)C(=O)C2C)CN1 (stereo not drawn)	·	·	·	1.5	·
COc1ccc(NC(=O)CC(Cc2ccccc2)C(=O)O)cc1 (stereo not drawn)	105	-0.87	3	1	5
CCN(CC)c1ccc(/C=c2\sc3nnc(-c4ccccc4Cl)n3c2=O)cc1	147	0.94	-2	1.2	-3
NC(=O)c1ccc2c(c1)OCCO2	121	-1.2	8	1	21
Cc1ccc(-c2nc3s/c(=C\c4ccco4)c(=O)n3n2)cc1	23	0.29	96*[fluorescence artefact?]	1.2	58*
Cc1ccc(S(=O)(=O)c2cc3c(=O)n4ccccc4nc3n(Cc3ccco3)c2=N)cc1C	38	0.39	75*[fluorescence artefact?]	1.1	50*[fluorescence artefact?]
O=c1c2ccccc2nc2n1CCCCN2	82	-0.42	80*	1.1	12
Cn1nnc(NCc2cc(Br)ccc2OCc2cccs2)n1	116	9.8*	-5	1.2	5
COc1ccc(/C=N/NC(=O)CCc2c(C)n[nH]c2C)cc1O	106	-1.6	-10	·	-3
COC(=O)c1ccc(C(/C=C/[C@@H](C)CO)NC(=O)OCc2ccccc2)cc1 (stereo partly drawn)	·	·	·	1.2	·
